# This is part of a sample that, as a whole, favours compounds with a hit. Of some 79,000 tested, about 15% had one in any assay. Unmarked numbers belong to inactive results. No stated cut-off is given here; in the data, active means growth inhibition above about 70%; inactive means the rest.
# Experiment: NCI Yeast Anticancer Drug Screen. Data for the rad50 strain (AID 155);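 further: 0% = growth of vehicle-only cultures of the same strain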
# Conditions: S. cerevisiae rad50 strain growth inhibition, stronger effect = higher value; at 50.0 µM unless noted
# Procedure, shortened: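 Compounds were tested on a yeast strain with an engineered DNA damage repair alteration; the reported value is growth inhibition normalised to vehicle treatment.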
row,Compound,growth inhibition [%]
1,COc1ccc2cc(N3CCCC3)ccc2c1,7.8
2,COc1cccc(C2SC(N)=Nc3c2c(C)nn3C(=O)c2ccccc2O)c1 (stereo not given),19.7
3,CCCC(=O)OCC1OC(n2cc(F)c(=O)[nH]c2=O)CC1OC(=O)CCC (stereo not given),4.1
4,COc1ccccc1NC(=O)C(/C=N/C(=S)NNC(C)=O)=C(/C)O,0.7
5,COC1CN(C(C)(C)C)C1,2.65
6,Brc1ccc(-c2ccccc2)cc1,28.8
7,CN(C)c1ccc(NC(=O)C(c2ccccc2)c2ccccc2)cc1,6.8
8,NC(=S)C(=S)N=Cc1c(O)c2ccccc2oc1=O,39.3
9,Nc1nc(CCc2ccc(NC(=O)CBr)cc2)c(CCCCc2ccccc2)c(=O)[nH]1,16.4
10,C[N+](C)(C)c1ccc2[nH]c3ccccc3c2c1,8.7
11,COc1ccc(OC(C)C(=O)O)c2c(=O)ccccc12 (stereo not given),13.9
12,NC1(CC(=O)O)CCN(Cc2ccccc2)CC1,4.05
13,COc1cc2c(cc1OCc1ccccc1)C(Cc1cc(Br)sc1Br)=NCC2,57.8
14,Nc1ccc(S(=O)(=O)Nc2cc(C(F)(F)F)cc(C(F)(F)F)c2)cc1,12.9
15,O=C(O)c1ccc(NCC(O)COc2ccc([N+](=O)[O-])cc2)cc1 (stereo not given),-6.7
16,CS(=O)(=O)c1cccc(C(=O)O)c1,12.4
17,O=c1oc(-c2ccccc2)nc2c1sc1nc(-c3ccccc3)oc(=O)c12,47.9
18,O=C1CN(Cc2ccc3c(c2)OCO3)NO1,15.3
19,Clc1ccc(N=Nc2nc3ccccc3nc2N=Nc2ccc(Cl)cc2Cl)c(Cl)c1,-32.5
20,CCOc1ccc(/C=C(\C(=O)c2ccccc2)S(=O)(=O)c2ccc(OC)cc2)cc1OC,17.9

row,Compound,growth inhibition [%]
1,OC(Cc1ccc2ccccc2n1)(C(F)(F)F)C(F)(F)F,-53.8
2,CCC(=O)c1ccc(OC)cc1OC,-13.6
3,O=C(O)C(Cc1cccs1)C(=O)O,-12.8
4,O=C(Cc1ccccc1)c1ccccc1C(=O)NCc1ccncc1,1.7
5,[N-]=[N+]=NC1(N=[N+]=[N-])C(=O)Nc2ccccc2C1=O (stereo not given),15.5
6,C/C(CCCCCCCCCCCC/C(C)=N\Nc1ccc([N+](=O)[O-])cc1[N+](=O)[O-])=N/Nc1ccc([N+](=O)[O-])cc1[N+](=O)[O-],-15.8
7,N#CC1(OC2CCCCO2)Cc2ccccc2C1 (stereo not given),16.8
8,C/C(=N\NC(=O)Nc1ccc(N=Nc2ccccc2)cc1)c1ccncc1,17.4
9,COc1cc(C2NC(C(=O)O)CS2)cc(OC)c1OC (stereo not given),-22.4
10,Cc1cc(=O)n2nc(CSc3nnc(N)s3)sc2n1,-0.7
11,Cc1c(CCCl)c(N=P(c2ccccc2)(c2ccccc2)c2ccccc2)n2c(nc3ccccc32)c1C#N,29.1
12,CCOC(=O)C(F)C(=O)OCC,14.8
13,CCC(=O)CC(=O)CCC(=O)Nc1ccc(Cl)cc1C,-72.2
14,Cc1c(=O)n(C)c2ccccc2[n+]1[O-],7.9
15,CCCCCCC/C=C/C1CC(=O)OC1=O (stereo not given),18.4
16,CC(C)(C)OC(=O)CC(NC(=O)OC(C)(C)C)C(=O)NC(C(=O)O)C(O)c1ccccc1 (stereo not given),-19.4
17,C1COC2(OC1)OCCCO2,-14.8
18,Oc1ccc(Br)cc1/C=N/c1nc2ccccc2s1.Oc1ccc(Br)cc1/C=N/c1nc2ccccc2s1.[Cu],38
19,OCC1C(CO)C2CC1C1N=NN(c3ccccc3)C21 (stereo not given),-4.8
20,CCc1cccc(CC)c1NC(=O)OCCN(CC)CC,-3.8

# Experiment: NCI Yeast Anticancer Drug Screen. Data for the mec2-1 strain (AID 157)
# Conditions: S. cerevisiae mec2-1 strain, stronger effect = higher value; at 50.0 µM unless noted
# Procedure, shortened: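 Growth inhibition is read against vehicle-treated controls after compound exposure of the mec2-1 yeast strain, which is defective in DNA damage repair or cell cycle control.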
row,Compound,growth inhibition [%]
1,COc1ccc2cc(N3CCCC3)ccc2c1,-7.35
2,COc1cccc(C2SC(N)=Nc3c2c(C)nn3C(=O)c2ccccc2O)c1 (stereo not given),9.25
3,CCCC(=O)OCC1OC(n2cc(F)c(=O)[nH]c2=O)CC1OC(=O)CCC (stereo not given),7.9
4,COc1ccccc1NC(=O)C(/C=N/C(=S)NNC(C)=O)=C(/C)O,-16.2
5,COC1CN(C(C)(C)C)C1,6.15
6,Brc1ccc(-c2ccccc2)cc1,17.8
7,CN(C)c1ccc(NC(=O)C(c2ccccc2)c2ccccc2)cc1,-14.6
8,NC(=S)C(=S)N=Cc1c(O)c2ccccc2oc1=O,29.9
9,Nc1nc(CCc2ccc(NC(=O)CBr)cc2)c(CCCCc2ccccc2)c(=O)[nH]1,1.85
10,C[N+](C)(C)c1ccc2[nH]c3ccccc3c2c1,-11.2
11,COc1ccc(OC(C)C(=O)O)c2c(=O)ccccc12 (stereo not given),10.7
12,NC1(CC(=O)O)CCN(Cc2ccccc2)CC1,13
13,COc1cc2c(cc1OCc1ccccc1)C(Cc1cc(Br)sc1Br)=NCC2,58.5
14,Nc1ccc(S(=O)(=O)Nc2cc(C(F)(F)F)cc(C(F)(F)F)c2)cc1,16.6
15,O=C(O)c1ccc(NCC(O)COc2ccc([N+](=O)[O-])cc2)cc1 (stereo not given),4.85
16,CS(=O)(=O)c1cccc(C(=O)O)c1,7.65
17,O=c1oc(-c2ccccc2)nc2c1sc1nc(-c3ccccc3)oc(=O)c12,30.7
18,O=C1CN(Cc2ccc3c(c2)OCO3)NO1,-1.25
19,Clc1ccc(N=Nc2nc3ccccc3nc2N=Nc2ccc(Cl)cc2Cl)c(Cl)c1,-4.6
20,CCOc1ccc(/C=C(\C(=O)c2ccccc2)S(=O)(=O)c2ccc(OC)cc2)cc1OC,45.5

row,Compound,growth inhibition [%]
1,OC(Cc1ccc2ccccc2n1)(C(F)(F)F)C(F)(F)F,-43.6
2,CCC(=O)c1ccc(OC)cc1OC,1.25
3,O=C(O)C(Cc1cccs1)C(=O)O,0.6
4,O=C(Cc1ccccc1)c1ccccc1C(=O)NCc1ccncc1,2.05
5,[N-]=[N+]=NC1(N=[N+]=[N-])C(=O)Nc2ccccc2C1=O (stereo not given),14.8
6,C/C(CCCCCCCCCCCC/C(C)=N\Nc1ccc([N+](=O)[O-])cc1[N+](=O)[O-])=N/Nc1ccc([N+](=O)[O-])cc1[N+](=O)[O-],5.25
7,N#CC1(OC2CCCCO2)Cc2ccccc2C1 (stereo not given),2.45
8,C/C(=N\NC(=O)Nc1ccc(N=Nc2ccccc2)cc1)c1ccncc1,10.5
9,COc1cc(C2NC(C(=O)O)CS2)cc(OC)c1OC (stereo not given),-14.7
10,Cc1cc(=O)n2nc(CSc3nnc(N)s3)sc2n1,0.5
11,Cc1c(CCCl)c(N=P(c2ccccc2)(c2ccccc2)c2ccccc2)n2c(nc3ccccc32)c1C#N,-2.1
12,CCOC(=O)C(F)C(=O)OCC,-2.95
13,CCC(=O)CC(=O)CCC(=O)Nc1ccc(Cl)cc1C,-15.4
14,Cc1c(=O)n(C)c2ccccc2[n+]1[O-],16.1
15,CCCCCCC/C=C/C1CC(=O)OC1=O (stereo not given),11.2
16,CC(C)(C)OC(=O)CC(NC(=O)OC(C)(C)C)C(=O)NC(C(=O)O)C(O)c1ccccc1 (stereo not given),-24.9
17,C1COC2(OC1)OCCCO2,1.35
18,Oc1ccc(Br)cc1/C=N/c1nc2ccccc2s1.Oc1ccc(Br)cc1/C=N/c1nc2ccccc2s1.[Cu],40.9
19,OCC1C(CO)C2CC1C1N=NN(c3ccccc3)C21 (stereo not given),4.3
20,CCc1cccc(CC)c1NC(=O)OCCN(CC)CC,-16.9

# — PubChem BioAssay (NCI)
